Hits are enriched below; roughly 1.6% of the tested compounds scored in any of these assays.
Arbovirus anti – antivirals against arbovirus infection, primary screen, cell-based, full library, 10K replicate subset | inhibition, % at 10 µM | AID 1251, 2008 | hit rate 0.37% among 200,000 | arbovirus infection cell-based antiviral screen; in the data active = inhibition above about 30%
p97 ATPase inh – inhibitors of human p97 ATPase, primary screen, biochemical; Transitional endoplasmic reticulum ATPase (Homo sapiens), P55072; hit rate 0.42% among 220,000; AID 1481, 2009; recombinant p97 ATPase, Kinase-Glo ATP luminescence, 3 h; inhibition, % at 8 µM; in the data active = inhibition above about 15%;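 also: 0% = DMSO vehicle and 100% = wells lacking enzyme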
S1P3 antagonist – S1P3 receptor antagonists, primary screen, cell-based | Sphingosine 1-phosphate receptor 3 (Homo sapiens), Q99500 | CHO S1P3 NFAT-BLA reporter, FRET fluorescence, antagonist mode | inhibition, % at 4.98 µM | hit rate 0.27% among 170,000 | AID 485, 2006;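 active = inhibition above the plate cutoff, the mean inhibition of test wells on that plate plus 3 SD, cut at about 28% in these data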;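 also: cells challenged with S1P at its EC80 of 0.8 µM; blue over green emission ratio from cleaved BLA substrate after 4 h stimulation; 0% = S1P-stimulated wells and 100% = unstimulated DMSO-only wells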
S1P4 agonist – S1P4 receptor agonists, primary screen, cell-based. S1P4-expressing cell line, agonist reporter assay. activation, % at 4.98 µM. hit rate 0.35% among 220,000. AID 1509, 2009; in the data active = activation above about 11%;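 also: 0% = DMSO vehicle and 100% = reference agonist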
S1P4 antag – S1P4 receptor antagonists, primary screen, cell-based | Sphingosine 1-phosphate receptor 4 (Homo sapiens), O95977 | hit rate 0.26% among 220,000 | S1P4-expressing cells, antagonist mode, reporter read-out | AID 1510, 2009 | inhibition, % at 4.98 µM; in the data active = inhibition above about 29%;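 also: 0% = wells stimulated with agonist and 100% = vehicle wells without agonist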
Redox H2O2 prof – compounds producing H2O2 with reducing agent – biochemical, NIH compound library profiling, artefact control for MLSCN library redox annotation, primary screen. DTT-dependent redox cycling H2O2, phenol red/HRP absorbance; 100% = 100 µM peroxide control, 0% = buffer. activation, % at 10 µM. hit rate 0.03% among 200,000;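 active = activation of at least 50% relative to the plate's high and low controls in the primary single-dose screen; inactive = activation below 50%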;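 also: compound incubated with DTT at 0.8 mM final as the reducing agent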
Numbers without * were called inactive; x = no result given.

SMILES | Arbovirus anti | p97 ATPase inh | S1P3 antagonist | S1P4 agonist | S1P4 antag | Redox H2O2 prof
Cc1ccc(C)c(-n2c3nc(=O)[nH]c(=O)c-3cc3cc([N+](=O)[O-])ccc32)c1 | 18 | 7 | -1 | 3 | -18 | 0
O=C1CC(=O)c2c1cccc2[N+](=O)[O-] | x | 17* | 3 | 0 | -4 | x
O=C1S/C(=C\C=C\c2ccco2)C(=O)N1c1ccccc1 | 2 | 7 | -2 | 2 | -12 | 1
CC1CCc2c(sc3nc(SCC(=O)NCc4ccco4)nc(N)c23)C1 (stereo unspecified) | -10 | 1 | 92* | 0 | 15 | 2
CN1CCN(S(=O)(=O)c2ccc(NC(=S)NC(=O)c3ccc(Cl)cc3)cc2)CC1 | 49* | -1 | x | 13* | -3 | -4
COc1ccc(OCC(=O)Nc2ccc3nc(C)sc3c2)cc1 | -2 | 1 | 6 | 0 | -15 | 0
O=C(O)c1ccc(N2C(=O)/C(=C/c3ccc(-c4ccc([N+](=O)[O-])cc4)o3)C=C2c2ccccc2)cc1 | 106* | 5 | 20 | 0 | 1 | 1
O=C(N/N=C\c1c(O)ccc2ccccc12)c1ccc(S(=O)(=O)N2CCCCC2)cc1 | -28 | 1 | -4 | 1 | -3 | 0
O=C(CSc1ncn[nH]1)Nc1nc(-c2ccccc2)ns1 | 41* | -4 | 5 | 1 | 3 | -1
COc1cc(C2N=C(c3ccccc3)NO2)cc(Br)c1O (stereo unspecified) | 35* | -4 | x | 4 | -19 | 0
Cc1cc(C(=O)OCC(=O)Nc2ccc(S(=O)(=O)N3CCOCC3)cc2)c(C)o1 | 9 | 0 | -25 | 0 | -11 | 0
Cc1oc2cc(OC(C)C(=O)O)ccc2c(=O)c1Oc1ccccc1 (stereo unspecified) | 3 | 2 | -1 | -2 | -3 | 0
Cc1ccc2nc(-c3ccc(Br)o3)oc(=O)c2c1 | 37* | -3 | x | 0 | 9 | 0
O=S(=O)(c1cccs1)N1CCN(CC(O)COC2CCCc3ccccc32)CC1 (stereo unspecified) | 6 | -1 | 100* | -2 | 3 | 2
OCCC1CN(Cc2cccc3c2OCO3)CCN1C1CCCC1 (stereo unspecified) | 1 | 0 | -1 | 0 | -9 | 0
O=C1c2cccc3c(Nc4ccccc4Cl)c([N+](=O)[O-])cc(c23)C(=O)N1CCO | -17 | 3 | x | -1 | -29 | 3
Cc1cccc(S(=O)(=O)Nc2nc3ccccc3nc2NCc2ccco2)c1 | 33* | 2 | -8 | -1 | -5 | -3
Cc1cc(/C=c2/sc3nc4ccccc4n3c2=O)c(C)n1-c1ccccn1 | -9 | -2 | x | 25* | -14 | 1
CSc1nc(C)c(CCO)c(=O)[nH]1 | 31* | -2 | -5 | 1 | -8 | -2
C[C@H](NC(N)=O)C(=O)Nc1ccc2c(c1)OCO2 | x | 10 | -4 | 0 | 0 | x
N#Cc1c(SCc2cccc(Cl)c2)sc(C(=O)c2ccccc2)c1N | 48* | -1 | x | -1 | -10 | 1
S=C(Nc1cccc(Cl)c1)Nc1cccc2cnccc12 | 25 | 27* | 20 | -3 | -3 | 1
Cc1ccc(NC(=O)c2ccccc2)cc1OC(=O)c1ccccc1 | 1 | 0 | x | 3 | -6 | -8
CC(C)OC(=O)/C(=C\c1ccccc1)NC(=O)c1ccccc1 | -4 | 1 | 1 | 1 | -7 | 0
Cc1nn(-c2ccccc2)c2nc(C(F)(F)F)[nH]c(=O)c12 | 37* | 8 | -15 | 4 | -22 | 0
Cc1cccc(-n2nc(C)c3c(C(=O)O)cc(-c4cccs4)nc32)c1 | 42* | 7 | -16 | -1 | -11 | -1
Cn1cccc1/C=N/NC(=O)c1ccco1 | 1 | 0 | -29 | -2 | -5 | 0
COc1ccc(Nc2ncnc3c2cnn3-c2ccccc2)cc1OC | 6 | 1 | 23 | 0 | -5 | 0
CCOC(=O)/C=C(\C)Sc1cc(=O)oc2ccccc12 | -7 | -5 | -15 | 0 | 16 | 1

Bioassay records as filed in PubChem BioAssay.
